The values that follow come from PubChem BioAssay AID916 (National Center for Advancing Translational Sciences (NCATS), 2007).

Results filed as inconclusive are left out. Values without a mark were called inactive. Activity calls are given as the source filed them. Calls come from the whole dose curve; as a rule, active = well fitted activation curve with a large enough effect in the signal ratio, with a control signal flat (not every such curve was filed as active); inconclusive = small, poorly fitted or top-dose-only effect, or a change in a side signal; inactive = flat fitted curve, though single readings scatter; the % refers to the signal ratio.

A short description of the assay: Confirmation Concentration-Response Assay for Cell signaling CRE-BLA (Fsk stim). The conditions noted are these: CHO CRE-bla reporter (cAMP response element driving beta-lactamase), NKH477 EC10 stim, FRET ratio; series mostly up to 38.3 µM; activation: at the top concentration. An excerpt: NIH Molecular Libraries Screening Centers Network [MLSCN] NIH Chemical Genomics Center [NCGC] MLSCN Grant: 1X01MH079867-01 Assay Provider: Marshall W. Nirenberg, U.S. National Heart, Lung and Blood Institute CRE beta-lactamase Assay Overview Memories persist for different lengths of time, from seconds or minutes to a lifetime. There are two kinds of memory: short-term memory (STM) and long-term memory (LTM). STM lasts for minutes to hours, which maybe mediated by modifications of molecules involved in synaptic functions. LTM lasts for days or longer, and may be due to the formation of new synapses or restructuring of existing synapses. LTM, but not STM, requires gene transcription and synthesis of proteins. CREB (cyclic-AMP Responsive Element Binding Protein) is one of the candidates plays an important role for enhancement of some types of LTM. CREB, a family of transcription factors, regulates the transcription of genes containing cAMP Responsive Elements (CRE). CRE is a nucleotide sequence often found in the promoter regions of genes that are binding sites for CREB. Using a beta-lactamase reporter-gene under control of cAMP responsive element, a cell-based assay [CellSensor(TM) CRE-bla CHO developed by Invitrogen Corp.] was used to measure forskolin-induced signaling. The selected compounds were measured for their ability to modulate positively the action of EC10 NKH 477, a water soluble forskolin, on reporter gene activity. Compounds were screened in a titration series in 1536-well format. Positive modulators were identified based on the AC50 values derived from the screening data.
NCGC Assay Protocol Summary 2000 cells/5uL in Opti-MEM medium containing 0.5% dialyzed FBS, 0.1 mM NEAA, 1 mM sodium pyruvate and 10 mM HEPES was dispensed into 1536-well plates and cells were cultured at 37 degrees Celsius overnight. Next day 23 nL of compounds or DMSO were delivered to each well using a pin tool, and 1uL of EC10 level of NKH 477, or EC100 level of IBMX, a PDE inhibitor, in the present of NKH 477, or assay medium was added. And then the plates were incubated at 37 degrees Celsius for 3 hours. 1 uL of CCF4-dye mixture was added to each well. After incubated at room temperature for 2 hours the plates were measured on an EnVision plate reader at Excitation 405nm, Emission1=460nm and Emission 2=530nm. The %Activity was determined from the ratio of 460nm/530nm. Keywords: NIH Roadmap, MLSCN, MLSMR, qHTS, NCGC, CRE, beta-lactamase reporter-gene assay.
As to `Cn1c(O)c(C=NCCOc2ccc(Cl)cc2)c(=O)n(C)c1=O`, the Potency is 15.8 µM (active). Same read-out and setting: the figure for `Cn1c(C(=O)N2CCC3(CC2)OCCO3)cc2c(=O)n(C)c3ccccc3c21` is 25.1 µM (active); for `COc1cc2c(c(OC)c1OC)-c1ccc(OC)c(=O)cc1[C@@H](NC(C)=O)CC2` it is 5.01 µM (active). On to `CC(C)C(=O)N1CCN(CCN=Cc2c(O)n(C)c(=O)n(C)c2=O)CC1`, for which the “activation” value was -11.5%.
